MbtI inh: inhibitors of Mycobacterium tuberculosis siderophore enzyme MbtI. P9WFX0. purified MbtI enzyme, fluorescence intensity read-out. inhibition, % (no concentration beside the values). actives 0.89% (n = 100,000). AID 493033; in the data active = inhibition mostly above about 56%, no sharp cut-off; inactive = mostly below about 77%
MenB inh: Mtb MenB enzyme inhibition. P9WNP5. MenB enzyme assay, absorbance read-out. inhibition, % (test concentration not listed). actives 0.43% (n = 100,000). AID 540299; in the data active = inhibition above about 21%, passing the limit was not always enough
Polio RdRp inh: poliovirus RNA polymerase inhibition; actives 0.66% (n = 150,000); poliovirus polymerase elongation, fluorescence polarization; active compounds read low; % elongation, % (compound at 16.7 µg/mL); P03300; in the data active = % elongation below about 90%
Target sequence (P03300 1749-2209 limits assumed): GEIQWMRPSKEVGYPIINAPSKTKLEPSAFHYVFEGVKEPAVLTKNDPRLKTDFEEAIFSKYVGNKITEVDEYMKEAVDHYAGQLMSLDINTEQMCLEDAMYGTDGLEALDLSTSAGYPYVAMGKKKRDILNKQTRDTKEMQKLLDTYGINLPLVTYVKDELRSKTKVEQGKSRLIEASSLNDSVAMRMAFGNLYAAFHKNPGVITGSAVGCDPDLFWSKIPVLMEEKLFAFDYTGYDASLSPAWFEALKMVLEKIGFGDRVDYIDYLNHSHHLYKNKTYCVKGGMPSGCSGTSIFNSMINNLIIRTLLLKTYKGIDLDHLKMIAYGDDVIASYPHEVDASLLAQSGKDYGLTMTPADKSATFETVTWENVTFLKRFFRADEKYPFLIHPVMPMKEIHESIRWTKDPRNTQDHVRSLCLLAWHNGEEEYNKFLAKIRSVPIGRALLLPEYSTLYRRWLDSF
AID504770: E. coli YBA685 growth inhibition, screen for V. cholerae RctB inhibitors | actives 0.27% (n = 130,000) | z-score (test concentration not listed) | E. coli YBA685 rctB-dependent plasmid, OD600 growth, 3 h; active compounds read low | AID 504770; in the data active = z-score below about -2, passing the limit was not always enough
The depositor's hits bear a star; i = inactive; · = not tested or not shown; ! = not confirmed by another sample. In the library only some 1.4% were active in any assay of this set; here they are far more common.

SMILES	MbtI inh	MenB inh	Polio RdRp inh	AID504770
S=c1nc(-c2cccs2)cn[nH]1	74*	-33	101	1.6
CC1Cc2ccccc2N1C(=O)c1ccc(Cl)cc1 (configuration not stated)	-8	-27	103	-1
Cc1c(N=Cc2cc(Br)cc(Br)c2O)cccc1C(=O)O	-13	-56	88*	-0.7
Cc1cc(C(=O)CSc2nnc(Cc3ccccc3)o2)c(C)n1CCc1ccccc1	7	-22	102	-0.8
O=C(CSC1=NCCN1)C1COc2ccccc2O1 (configuration not stated)	22	84*	101	-0.85
CC1CC(C)CN(CCN)C1 (configuration not stated)	-6	52*	101	-0.25
Cc1cc(=O)[nH]c(SCC(=O)c2ccc3c(c2)NC(=O)CO3)n1	29	16	103	-0.35
CCc1cccc(NC(=O)CN(C2=NC3CS(=O)(=O)CC3S2)c2cccc(C)c2)c1 (configuration not stated)	-5	-11	100	-2.5*
CCOC(=O)c1c(-c2cccs2)csc1NC(=O)COC(=O)c1cc2c(s1)CCC2	-41	-10	102	1
Cc1c(C(=O)O)oc2ccc3c(c12)C=CC1(CCCC1)O3	-2	-5	98	0.1
CCO/C(C)=N\Oc1cc(=O)oc2ccccc12	-12	-15	100	-0.45
Clc1nc(Cl)nc(Nc2ccccc2)n1	·	-3	87*	0.65
O=C(N/N=C1/C(=O)c2cccc3cccc1c23)c1ccncc1	3	-32	89*	0.3
CSc1nc(-c2ccco2)nn1C(=O)c1ccccc1	20	-3	103	1.1
COc1ccc(C2CC(=O)N3CN(C4CCCCC4)CSC3=C2C#N)cc1 (configuration not stated)	·	·	75*	·
CC(C)NCC(O)COc1cccc2ccccc12 (configuration not stated)	61	-17	100*!	1.4
Cc1cc(C)nc(/N=C(/N)N(C)C2CCCCC2)n1	-4	-7	105	-0.85
Cc1c(-c2ccccc2)sc(N)c1C(=O)N1CCCCC1	84	-13	70*	0.25
Cc1[nH]c(=S)[nH]c1Cc1ccccc1	96*	-14	·	-0.8
Cc1cc(C)n(CC(C)O)c(=O)c1C#N (configuration not stated)	82	29	102	-0.25
CC1CCc2cc(F)cc3c(=O)c(C(=O)O)cn1c23 (configuration not stated)	-1	-5	100	-3.4*
COc1ccc(CNC(=O)Nc2cn(CC(C)C)c(=O)c3ccccc23)cc1	·	·	60*	·
Cc1cc(C)cc(NC(=O)/C=C\C(=O)O)c1	-2	9	99	0.15
CC1CC(C)CN(S(=O)(=O)c2ccc(C(=O)NC(C)(C)C)cc2)C1 (configuration not stated)	2	-6	103	-0.15
Cc1cc(=S)nc(C(C)C)[nH]1	91*	-53	100	-3.5
SMILES	MbtI inh	MenB inh	Polio RdRp inh	AID504770
Cc1sc2ncnc(N3CCC(C(=O)OCC(=O)NC4CC4)CC3)c2c1C	8	-8	99	0.1
COc1ccc(NC(=O)c2c(NCc3ccc(N(C)C)cc3)sc3c2CCC3)cc1	·	·	86*	·
CCn1c(C(=O)N2CCC(C(=O)NCc3ccc(C)cc3)CC2)cc2occc21	3	1	102	-0.1
CCc1ccc(-n2c(=S)sc3c(=O)n(-c4ccccc4)c(SCC#N)nc32)cc1	0	-38	104	1.4
N#CSCC(=O)c1cccs1	·	-22	85*	-3.7*
Cn1nc(C2CC2)cc1C(=O)O	2	30*	102	-0.35
CN(C)S(=O)(=O)c1cccc(C(=O)OCC(=O)c2ccc[nH]2)c1	-11	-14	109	-0.25
CC(=O)Nc1nc2c(s1)C(=O)CC(C)(C)C2	-3	·	104	0.7
O=C(O)CCCn1c2ccccc2c2cn[nH]c(=O)c21	101	-17	99	0.3
CCC(=O)C(C#N)c1nnc(-c2ccccc2)s1 (configuration not stated)	30	3	99	2.2
CCCCC1CCC(CCCC(C)CCC(=O)O)CC1 (configuration not stated)	·	·	89*	·
CCCn1c(=S)[nH]c2ccccc21	86*!	-6	103	-0.8
Cc1cc(C)c2c(-c3ccccc3)[nH]nc2n1	-57	·	·	-0.85
O=C(CSc1nnc(-c2ccoc2)c(-c2ccoc2)n1)c1ccc(-c2ccccc2)cc1	61*	20	98	0.15
CCN1CCCC1CNc1cc(C)c2ccc(C)cc2n1 (configuration not stated)	4	-20	88*	-1.2
CC(NC(=O)CCC1=NS(=O)(=O)c2ccccc2N1)c1ccc2c(c1)OCCO2 (configuration not stated)	-3	-32	102	1.3

Screening results: PubChem BioAssay, ICCB-Longwood Screening Facility, Harvard Medical School
